# In the supplement of paper PMC10646978:
# ± gives the standard deviation.
# Experiments:
# Conditions in all cases: modulator concentration 10 µM
# [1] = system: RAW-Dual (murine macrophage reporter line); experiment: NF-kB reporter (SEAP) activity fold change vs agonist alone; higher = enhanced NF-kB activity
# Procedure, shortened: (§1)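 RAW-Dual murine macrophage reporter cells were seeded at 50 000 per well in 384-well plates and pre-incubated 1 hour at 37 °C with compound pin-transferred to 10 μM final. After 1 hour, a PRR agonist was added and cells incubated overnight. Supernatant NF-κB (SEAP, QUANTI-Blue, 620 nm absorbance) and IRF (Lucia luciferase, QUANTI-Luc, luminescence) signals were divided by the mean agonist-only control on the same plate to give fold change. Two replicate plates were averaged, with errors by propagation.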
# [2] = system: RAW-Dual (murine macrophage reporter line); experiment: IRF reporter (Lucia luciferase) activity fold change vs agonist alone; higher = enhanced IRF activity
# Procedure, shortened: as §1
# [3] = system: RAW-Dual (murine macrophage reporter line); experiment: viability score (confluency relative to resting cells, overnight) (fraction); higher = more viable, active = viable (0.7 or more)
# Procedure, shortened: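 RAW-Dual macrophages in 384-well plates were incubated overnight with compound, final concentration 10 μM. Confluency images from IncuCyte were processed in IncuCyte software into two masks covering all imaged wells. The viability score is each well's confluency relative to resting cells, and a compound met the cutoff when both masks exceeded 70% of resting cells.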
# [4] = agonist: CpG ODN 1826 0.5 ug/mL
smiles,measurement,setting,value
CCC(=O)Nc1ccc(S(=O)(=O)NCC2CCN(Cc3ccccc3)CC2)c(C)c1,NF-kB reporter,[1]; [4],0.787 ± 0.038
same,NF-kB reporter,[1]; agonist: LPS 0.1 ug/mL,0.961 ± 0.076
same,NF-kB reporter,[1]; agonist: MPLA […],1.08 ± 0.058
same,IRF reporter,[2]; agonist: 3'3'-cGAMP 10 ug/mL,1.14 ± 0.053
same,IRF reporter,[2]; agonist: LPS 0.1 ug/mL,1.37 ± 0.23
same,IRF reporter,[2]; agonist: MPLA […],1.49 ± 0.43
same,viability score,[3],0.967 (active)
CSCCC(NC(C)=O)C(=O)NC1CCN(c2nc(C)nc3c2CCCC3)CC1 (stereo not given),NF-kB reporter,[1]; [4],0.836 ± 0.061
same,NF-kB reporter,[1]; agonist: LPS 0.1 ug/mL,1.06 ± 0.086
same,NF-kB reporter,[1]; agonist: MPLA […],0.896 ± 0.048
same,IRF reporter,[2]; agonist: 3'3'-cGAMP 10 ug/mL,0.957 ± 0.073
same,IRF reporter,[2]; agonist: LPS 0.1 ug/mL,1.29 ± 0.18
same,IRF reporter,[2]; agonist: MPLA […],1.17 ± 0.16
same,viability score,[3],0.999 (active)
CC(C)Oc1ccc(C(=O)N2CCC(c3ccccc3)S(=O)(=O)CC2)cc1 (stereo not given),NF-kB reporter,[1]; [4],0.906 ± 0.061
same,NF-kB reporter,[1]; agonist: LPS 0.1 ug/mL,1.07 ± 0.098
same,NF-kB reporter,[1]; agonist: MPLA […],0.876 ± 0.049
same,IRF reporter,[2]; agonist: 3'3'-cGAMP 10 ug/mL,0.928 ± 0.049
same,IRF reporter,[2]; agonist: LPS 0.1 ug/mL,1.13 ± 0.069
same,IRF reporter,[2]; agonist: MPLA […],1.09 ± 0.092
same,viability score,[3],0.992 (active)
c1ccc(CSc2nnc(-c3ccncc3)o2)cc1,NF-kB reporter,[1]; [4],1.08 ± 0.075
same,NF-kB reporter,[1]; agonist: LPS 0.1 ug/mL,1.18 ± 0.073
same,NF-kB reporter,[1]; agonist: MPLA […],1.44 ± 0.13
same,IRF reporter,[2]; agonist: 3'3'-cGAMP 10 ug/mL,0.379 ± 0.017
same,IRF reporter,[2]; agonist: LPS 0.1 ug/mL,0.65 ± 0.056
same,IRF reporter,[2]; agonist: MPLA […],0.501 ± 0.068
same,viability score,[3],0.988 (active)
Cc1ccc(-c2cc(-c3ccccc3)nc(N3CCOCC3)n2)cc1,NF-kB reporter,[1]; [4],0.811 ± 0.077
same,NF-kB reporter,[1]; agonist: LPS 0.1 ug/mL,1.01 ± 0.075
same,NF-kB reporter,[1]; agonist: MPLA […],1.1 ± 0.076
same,IRF reporter,[2]; agonist: 3'3'-cGAMP 10 ug/mL,0.71 ± 0.065
same,IRF reporter,[2]; agonist: LPS 0.1 ug/mL,1.05 ± 0.047
same,IRF reporter,[2]; agonist: MPLA […],1.17 ± 0.082
same,viability score,[3],0.998 (active)
O=C(NCCCOc1cccc2cccnc12)c1cccnc1,NF-kB reporter,[1]; [4],0.892 ± 0.081
same,NF-kB reporter,[1]; agonist: LPS 0.1 ug/mL,0.909 ± 0.077
same,NF-kB reporter,[1]; agonist: MPLA […],1.11 ± 0.13
same,IRF reporter,[2]; agonist: 3'3'-cGAMP 10 ug/mL,1 ± 0.049
same,IRF reporter,[2]; agonist: LPS 0.1 ug/mL,1.17 ± 0.2
same,IRF reporter,[2]; agonist: MPLA […],1.25 ± 0.39
same,viability score,[3],0.989 (active)
Clc1ccc2c(c1)C(N1CCNCC1)=Nc1ccccc1O2,NF-kB reporter,[1]; [4],0.996 ± 0.26
same,NF-kB reporter,[1]; agonist: LPS 0.1 ug/mL,1.02 ± 0.066
same,NF-kB reporter,[1]; agonist: MPLA […],0.969 ± 0.07
same,IRF reporter,[2]; agonist: 3'3'-cGAMP 10 ug/mL,0.893 ± 0.03
same,IRF reporter,[2]; agonist: LPS 0.1 ug/mL,1.2 ± 0.25
same,IRF reporter,[2]; agonist: MPLA […],1.28 ± 0.13
same,viability score,[3],0.637 (inactive)
Cc1ncc(CC(=O)N2CCC(c3ccccc3F)S(=O)(=O)CC2)s1 (stereo not given),NF-kB reporter,[1]; [4],0.93 ± 0.041
same,NF-kB reporter,[1]; agonist: LPS 0.1 ug/mL,0.961 ± 0.1
same,NF-kB reporter,[1]; agonist: MPLA […],0.959 ± 0.053
same,IRF reporter,[2]; agonist: 3'3'-cGAMP 10 ug/mL,0.983 ± 0.074
same,IRF reporter,[2]; agonist: LPS 0.1 ug/mL,0.985 ± 0.14
same,IRF reporter,[2]; agonist: MPLA […],0.998 ± 0.27
same,viability score,[3],1.01 (active)
COc1cc(NC(=O)NCc2nc(C)cc(N3CCOCC3)n2)cc(OC)c1,NF-kB reporter,[1]; [4],1.33 ± 0.32
same,NF-kB reporter,[1]; agonist: LPS 0.1 ug/mL,1.04 ± 0.053
same,NF-kB reporter,[1]; agonist: MPLA […],1.07 ± 0.11
same,IRF reporter,[2]; agonist: 3'3'-cGAMP 10 ug/mL,0.886 ± 0.031
same,IRF reporter,[2]; agonist: LPS 0.1 ug/mL,1.15 ± 0.14
same,IRF reporter,[2]; agonist: MPLA […],1.09 ± 0.11
same,viability score,[3],0.982 (active)
Cc1n[nH]c(C)c1S(=O)(=O)N1CCCN(C(=O)Cc2ccccc2Cl)CC1,NF-kB reporter,[1]; [4],1.03 ± 0.051
same,NF-kB reporter,[1]; agonist: LPS 0.1 ug/mL,1.14 ± 0.11
same,NF-kB reporter,[1]; agonist: MPLA […],1 ± 0.18
same,IRF reporter,[2]; agonist: 3'3'-cGAMP 10 ug/mL,1.05 ± 0.053
same,IRF reporter,[2]; agonist: LPS 0.1 ug/mL,1.21 ± 0.074
same,IRF reporter,[2]; agonist: MPLA […],1.26 ± 0.11
same,viability score,[3],0.979 (active)
CCN(CC)c1ccc(C=NNC(=O)c2ccccc2)c(O)c1,NF-kB reporter,[1]; [4],2.34 ± 0.38
same,NF-kB reporter,[1]; agonist: LPS 0.1 ug/mL,2.11 ± 0.16
same,NF-kB reporter,[1]; agonist: MPLA […],4.3 ± 0.34
same,IRF reporter,[2]; agonist: 3'3'-cGAMP 10 ug/mL,0.0729 ± 0.013
same,IRF reporter,[2]; agonist: LPS 0.1 ug/mL,2.18 ± 0.29
same,IRF reporter,[2]; agonist: MPLA […],2.36 ± 0.42
same,viability score,[3],0.814 (active)
CCN(CC)c1ccc2cc(-c3nnc(NCc4ccccc4)s3)c(=O)oc2c1,NF-kB reporter,[1]; [4],1.12 ± 0.15
same,NF-kB reporter,[1]; agonist: LPS 0.1 ug/mL,1.14 ± 0.072
same,NF-kB reporter,[1]; agonist: MPLA […],0.912 ± 0.07
same,IRF reporter,[2]; agonist: 3'3'-cGAMP 10 ug/mL,0.598 ± 0.026
same,IRF reporter,[2]; agonist: LPS 0.1 ug/mL,1.47 ± 0.25
same,IRF reporter,[2]; agonist: MPLA […],1.28 ± 0.22
same,viability score,[3],0.997 (active)
Cc1c(C)c2c(c(C)c1O)CCC(C)(C(=O)O)O2 (stereo not given) [Prestw-530],NF-kB reporter,[1]; [4],1.14 ± 0.13
same,NF-kB reporter,[1]; agonist: LPS 0.1 ug/mL,1.03 ± 0.078
same,NF-kB reporter,[1]; agonist: MPLA […],0.98 ± 0.03
same,IRF reporter,[2]; agonist: 3'3'-cGAMP 10 ug/mL,0.986 ± 0.042
same,IRF reporter,[2]; agonist: LPS 0.1 ug/mL,0.98 ± 0.054
same,IRF reporter,[2]; agonist: MPLA […],1.03 ± 0.1
same,viability score,[3],0.998 (active)
CCS(=O)(=O)N1CCN(c2ccc(Nc3ncc(C(N)=O)c(NC4CC4)n3)cc2)CC1.Cl,NF-kB reporter,[1]; [4],1.08 ± 0.046
same,NF-kB reporter,[1]; agonist: LPS 0.1 ug/mL,0.355 ± 0.033
same,NF-kB reporter,[1]; agonist: MPLA […],0.622 ± 0.042
same,IRF reporter,[2]; agonist: 3'3'-cGAMP 10 ug/mL,0.0973 ± 0.0051
same,IRF reporter,[2]; agonist: LPS 0.1 ug/mL,0.301 ± 0.072
same,IRF reporter,[2]; agonist: MPLA […],0.324 ± 0.081
same,viability score,[3],0.899 (active)
O=C(NN=Cc1ccccc1C(F)(F)F)c1ccc(=O)[nH]n1,NF-kB reporter,[1]; [4],0.764 ± 0.062
same,NF-kB reporter,[1]; agonist: LPS 0.1 ug/mL,0.877 ± 0.052
same,NF-kB reporter,[1]; agonist: MPLA […],1.08 ± 0.098
same,IRF reporter,[2]; agonist: 3'3'-cGAMP 10 ug/mL,0.964 ± 0.052
same,IRF reporter,[2]; agonist: LPS 0.1 ug/mL,1.23 ± 0.08
same,IRF reporter,[2]; agonist: MPLA […],1.28 ± 0.12
same,viability score,[3],0.999 (active)
